Reference: PubChem BioAssay AID2629 (Broad Institute, 2010)
The whole screen tested about 320,000 compounds, of which about 1,900 (0.59%) were called active. This excerpt belongs to a sample that is enriched for actives. Values without a mark were called inactive. No stated cut-off is given here; in the data, active means inhibition mostly above about 10% (no sharp cut-off); inactive means mostly below about 6.7%.

target: Protein LANA1 (Human herpesvirus 8 type P (isolate GK18)) (UniProt Q9QR71); test: blockers of LANA interaction with H2A/H2B – biochemical, FP readout, HTS, primary screen (AID 2629); details: cell-free LANA-H2A/H2B peptide, fluorescence polarization, stronger effect = higher value, concentration not given here
Sequence (Q9QR71 whole entry, looked up): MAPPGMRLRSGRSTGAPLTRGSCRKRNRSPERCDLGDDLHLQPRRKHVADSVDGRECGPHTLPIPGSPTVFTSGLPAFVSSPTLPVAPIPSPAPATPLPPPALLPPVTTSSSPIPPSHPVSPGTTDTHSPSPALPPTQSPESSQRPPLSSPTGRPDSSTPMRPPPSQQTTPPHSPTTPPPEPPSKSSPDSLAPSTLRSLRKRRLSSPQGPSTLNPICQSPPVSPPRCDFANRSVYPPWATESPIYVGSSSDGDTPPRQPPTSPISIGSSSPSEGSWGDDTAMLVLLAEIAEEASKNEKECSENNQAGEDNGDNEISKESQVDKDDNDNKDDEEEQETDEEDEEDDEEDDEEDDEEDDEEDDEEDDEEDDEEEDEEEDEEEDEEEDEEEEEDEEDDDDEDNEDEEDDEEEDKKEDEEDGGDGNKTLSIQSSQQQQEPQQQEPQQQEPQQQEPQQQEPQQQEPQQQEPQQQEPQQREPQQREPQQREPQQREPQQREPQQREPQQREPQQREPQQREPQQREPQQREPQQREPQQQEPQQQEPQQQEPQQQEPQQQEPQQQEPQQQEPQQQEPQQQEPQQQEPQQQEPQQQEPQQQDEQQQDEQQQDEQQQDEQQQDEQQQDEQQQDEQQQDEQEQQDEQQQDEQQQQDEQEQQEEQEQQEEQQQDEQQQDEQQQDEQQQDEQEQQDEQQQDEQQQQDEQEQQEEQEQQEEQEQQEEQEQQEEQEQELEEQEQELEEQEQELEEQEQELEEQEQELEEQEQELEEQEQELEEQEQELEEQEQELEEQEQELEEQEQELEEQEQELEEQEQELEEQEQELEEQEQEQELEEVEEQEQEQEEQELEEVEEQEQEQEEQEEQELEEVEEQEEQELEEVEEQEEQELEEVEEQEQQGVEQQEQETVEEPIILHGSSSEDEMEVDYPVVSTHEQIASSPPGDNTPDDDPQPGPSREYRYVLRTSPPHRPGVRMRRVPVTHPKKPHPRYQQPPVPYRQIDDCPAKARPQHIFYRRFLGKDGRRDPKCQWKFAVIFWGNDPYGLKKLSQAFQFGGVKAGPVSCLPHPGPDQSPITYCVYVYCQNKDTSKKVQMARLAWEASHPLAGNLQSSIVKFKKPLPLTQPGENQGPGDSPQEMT

Row | Structure (SMILES) | inhibition
1 | COc1ccc(S(=O)(=O)N(C)C[C@@H]2Oc3ccc(NC(=O)Nc4c(C)noc4C)cc3C(=O)N([C@H](C)CO)C[C@@H]2C)cc1 | 4.41%
2 | Cc1ccc2c(c1)N(CC(=O)NCCCN1CCCCC1)C(=O)c1cccnc1O2 | 3.43%
3 | COc1ccc(NC(=O)NNC(=O)COc2cc(C)c(Cl)c(C)c2)c(OC)c1 | -5.21%
4 | O=C(NCCCN1CCOCC1)c1ccc2c(c1)N(Cc1cccc(F)c1)C(=O)c1ccccc1S2 | -7.56%
5 | CC(=O)Nc1ccc(S(=O)(=O)NNC(=O)CCc2ccccc2)cc1 | -3.72%
6 | CCN(CCCCOC(=O)c1ccc(OC)c(OC)c1)C(C)Cc1ccc(OC)cc1 (stereo not given) | 8.66% (active)
7 | O=C(NCCc1ccc(C(F)(F)F)cc1)c1ccc2c(c1)OCO2 | 16.2% (active)
8 | CN(C)C(=O)c1nc2ccc(Cl)cn2c1CNCc1cccc(OC(F)(F)F)c1 | 1.63%
9 | CCCn1nc(Oc2nc(NC(C)C)nc(N(C)C)n2)ccc1=O | -2.39%
10 | Cn1cc(CN2CCC(C(O)CCc3ccccc3)CC2)c(-c2ccccc2F)n1 (stereo not given) | 1.03%
11 | CS(=O)(=O)N1CCN(CC(=O)NC2CCCC2)CC1 | 3.66%
12 | C=CCC[C@@H](Cc1ccc(F)cc1)C(=O)OC[C@@H](C)NC(=O)[C@H](CC=C)CC(=O)N(CCO)Cc1ccccc1 | -1.37%
13 | Cc1ccc(NC(=O)COc2coc(CN3CCc4ccccc4C3)cc2=O)cc1Cl | -6.2%
14 | O=C(NCc1cccs1)C1CCN(S(=O)(=O)c2ccc3c(c2)OCCO3)CC1 | -3.5%
15 | Cc1ccc(C(=O)COC(=O)CCN2C(=O)C3C4CCC(C4)C3C2=O)cc1C (stereo not given) | 0.254%
16 | Cc1nnc(SCc2ccc(C(=O)c3ccc(Cl)cc3)o2)n1-c1ccccc1 | -1.68%
17 | CN(C(=O)c1cc2c(=O)n3ccccc3nc2s1)C1CCCCC1 | -5.4%
18 | Cc1cccc(NS(=O)(=O)c2ccc(C)c(C(=O)NCc3cccnc3)c2)c1 | -4.62%
19 | C/C(CC(=O)Nc1cccc(F)c1)=N\NC(=O)C(=O)NC1CCCCC1 | 15.3% (active)
20 | O=C(O)Cc1ccc(-c2ccccc2)cc1 | 54.5% (active)
21 | N/C(=N\c1nc2ccccc2o1)NC(=O)C(Cc1ccccc1)N1C(=O)c2ccccc2C1=O (stereo not given) | -0.102%
22 | Oc1ccc2ccc3cccc[n+]3c2c1 | 94.4% (active)
23 | O=C(CCn1nnc2ccccc2c1=O)N[C@@H](Cc1c[nH]c2ccccc12)C(=O)O | -3.09%
24 | CC(=O)c1sc(N/N=C/c2ccc(C(C)C)cc2)nc1C | 2.17%

Row | Structure (SMILES) | inhibition
25 | O=C(c1ccc2c(c1)OCO2)N1CCN(C(=O)c2ccco2)CC1 | -0.585%
26 | COc1ccc(C(=O)NC2CC2)cc1OC1CCN(Cc2ccc(SC)cc2)CC1 | 12.2% (active)
27 | COc1ccc(C2=CC(c3cccc(OC)c3)n3nnnc3N2)cc1 (stereo not given) | -1.03%
28 | Cc1nnc(-c2ccc(Oc3ccc(C)c(C)c3)c([N+](=O)[O-])c2)o1 | 0.884%
29 | c1ccc2cc(CCCc3cc4ccccc4cn3)ncc2c1 | 2.17%
30 | Cc1cccnc1NC(=O)Cn1c(=O)oc2ccccc21 | 10.8%
31 | CNc1nccc(-c2ccc(Cl)cc2)c1C#N | -1.28%
32 | O=C(OCc1ccccc1F)c1ccc2c(c1)OCCO2 | -6.13%
33 | CSCCC(NS(=O)(=O)c1ccc(C)cc1)C(=O)N1CCCC1 (stereo not given) | 10.1% (active)
34 | CCC1=C(OC(=O)N(CC)CC)N2C(=O)OC(=NCCc3c[nH]c4ccccc34)[C@]2(C)[C@H]2C1=CC[C@H]1C(=O)N(CC)C(=O)[C@H]12 | 1.67%
35 | Cc1ccnc(NC(=O)c2ccc(Cl)c([N+](=O)[O-])c2)c1 | 21.7% (active)
36 | COc1ccc(CNC(=O)C2CCC(CNc3c(N4CCOCC4)c(=O)c3=O)CC2)cc1 (stereo not given) | -0.686%
37 | O=S(=O)(Nc1cc(S(=O)(=O)N2CCOCC2)ccc1N1CCCC1)c1cccs1 | -1.3%
38 | COC(=O)C1=C(C(=O)OC)C2(OC1c1ccc(Br)cc1)C(=O)c1ccccc1C2=O (stereo not given) | 3.44%
39 | NC(=O)COC(=O)c1sc2cc(F)ccc2c1Cl | 0.759%
40 | COc1cc(N/C=C2\CC(=O)NC(C)=C2C#N)cc(OC)c1OC | 1.67%
41 | COc1ccc(CCNC(=O)C2CCCN(Cc3nc(-c4cccc(Cl)c4)oc3C)C2)cc1OC (stereo not given) | 2.76%
42 | CCCCCCCCCCOC(=O)Cn1c(COc2ccc(C)cc2)[n+](C)c2ccccc21 | 15.8% (active)
43 | O=S(=O)(NC1CCCCC1N1CCCCC1)c1ccc(Cl)cc1 (stereo not given) | 9.78%
44 | CCn1c(SCC(=O)NNC(=O)c2ccc(OC)cc2)nnc1C(C)C | -0.104%
45 | O=C(COc1ccc(Cl)cc1)NCCSc1ccccc1 | -4.08%
46 | OC1CSc2nc3ccccc3n2C1 (stereo not given) | 0.181%
47 | O=C(NNC(=O)c1cnccc1C(F)(F)F)c1ccc(Cl)cc1 | 1.78%
48 | COc1ccc(C(=O)OCC(=O)NCCCc2ccccc2)cc1OC | -0.725%

Row | Structure (SMILES) | inhibition
49 | O=C(CN1C(=O)CCC1=O)Nc1ccc(S(=O)(=O)N2CCOCC2)cc1 | 1.75%
50 | O=C(NCC1CCCO1)C1CCN(C2CCN(C(=O)C3CCCCC3)CC2)CC1 (stereo not given) | 0.649%
51 | Cc1c(C(=O)NCCN(C)C)oc2ccc(S(=O)(=O)N3CCCC3)cc12 | 0.441%
52 | NC(=O)CN1CCCC1c1ccc2c(c1)OCCO2 (stereo not given) | 2.74%
53 | O=C(Nc1ccccn1)C1CCN(S(=O)(=O)c2ccc3c(c2)OCCO3)CC1 | 35.5% (active)
54 | CC(C)(C)C1CCC(OC(=O)CCC(=O)Nc2ccccc2)CC1 (stereo not given) | -3.13%
55 | CC(C)C[C@H]1CN=C(Nc2ccccc2)N1CC1CCCCC1 | -0.894%
56 | CCNC(=O)c1cccc(NC(=O)C2CC(=O)N(CCc3ccccc3)C2)c1 (stereo not given) | 75.8% (active)
57 | CCOc1ncccc1C(=O)OCC(=O)NC1CC1 | -3.51%
58 | O=C(OCC(=O)N1CCOCC1)c1ccc2ccccc2c1 | -0.101%
59 | CSCC[C@H](NC(=O)N1CCn2c1nc1ccccc12)C(=O)NC1CCCCC1 | -4.45%
60 | O=C(Nc1c(C(=O)N2CCCCC2)cnn1-c1ccccc1)c1ccco1 | 0.114%
61 | COc1ccc(NC(=O)CCCC(=O)c2ccccc2)cc1 | 2.03%
62 | Cc1cc(C)c(C)c(S(=O)(=O)N[C@@H](C)C(=O)OC(C)C(=O)NC(N)=O)c1C (stereo not given in full) | 0.241%
63 | O=C(NCCOc1ccccc1F)Nc1ccc(Br)cc1 | 1.21%
64 | CCn1c(SCC(=O)NC2CCCC2)nnc1-c1ccoc1C | -2.52%
65 | CCOC(=O)N1CCN(CC(=O)Nc2cc(C)nn2-c2nc3ccccc3s2)CC1 | 16.1% (active)
66 | COc1ccc(N2C(=O)c3cccc4cccc(c34)C2=O)nn1 | -111%
67 | O=C(Cn1nnc2ccccc2c1=O)Nc1cc(C(F)(F)F)ccc1N1CCOCC1 | 15.8% (active)
68 | CCOc1ccc2nc(N(CCCN(C)C)C(=O)c3ccc(C(=O)c4ccccc4)cc3)sc2c1 | 2.47%
69 | O=C(CNCc1ccc(F)cc1)Nc1ccccc1-c1ccccc1 | -4%
70 | COc1cc(OC)c(OC)cc1CN1CCN(C(=O)c2cccc3ccccc23)CC1 | 0.329%
71 | O=C(C1CCN(S(=O)(=O)Cc2ccccc2)CC1)N1CCCc2ccccc21 | 1.2%
72 | CN1C(=O)c2cccc3c(N)ccc(c23)C1=O | 25.3% (active)

Row | Structure (SMILES) | inhibition
73 | C[C@@H](C(=O)Nc1ccc2ccccc2c1)[C@@H]1C[C@@]1(C)[C@@H](NC(=O)c1cccnc1)c1ccccc1 | 1.66%
74 | COC(=O)[C@@H](Cc1ccccc1)NC(=O)NCCc1ccccc1 | -0.105%
75 | COC(=O)[C@H](Cc1ccccc1)NC(=O)[C@@H]1C[C@H]1[C@@H](NC(=O)OCc1ccccc1)c1ccccc1 | 14.2% (active)
76 | Cc1nc(NC(CC(C)C)C(=O)O)c2nc(C)oc2n1 (stereo not given) | 11.3% (active)
77 | Cn1c(CCc2ccccc2)nnc1SCC(N)=O | -7.18%
78 | CC(C)(C)c1ccc(C(=O)NCc2nnc(SCC(=O)N3CCCc4ccccc43)n2-c2ccccc2)cc1 | 2.13%
79 | COc1cc(NC(=O)c2ccccc2)c(OC)cc1NC(=O)Cc1ccccc1 | -1.39%
80 | COc1ccc(/C=C/C(=O)c2cc(Br)ccc(=O)c2O)cc1 | 182% (active)
81 | COc1ccc(C(=O)NC2CC2)cc1OC1CCN(C/C=C/c2ccccc2)CC1 | 5.63%
82 | Cc1ccc(S(=O)(=O)NC[C@H]2O[C@@H](n3cnc4c(N)ncnc43)[C@H](O)[C@@H]2O)s1 | -71.8%
83 | O=C(NCCc1ccc(F)cc1)c1ccc2nccnc2c1 | 7.1%
84 | Nc1ncc(CN2CCCC(C(=O)Nc3ccc(-c4ccco4)cc3)C2)cn1 (stereo not given) | 3.49%
85 | CCN(CC)CCOc1ccc2c(c1)C(=NNC(=O)c1ccccn1)c1cc(OCCN(CC)CC)ccc1-2 | -1.56%
86 | COc1ccc(C(=O)NC(=S)N2CCCCC2c2cccnc2)cc1OC (stereo not given) | -0.0544%
87 | COC(=O)[C@H](C)[C@H]1C[C@]1(C)[C@H](NC(=O)OCc1ccccc1)c1ccccc1 | -3.43%
88 | COc1cc(CNCc2ccc(OC)c3ccccc23)cc(OC)c1OC | -2.97%
89 | O=C(NCCCN1CCCCC1)C1CC(=O)N(CCc2ccccc2)C1 (stereo not given) | 15% (active)
90 | Cc1cccc(C)c1NC(=O)C1(N(C(=O)c2ccccn2)c2ccc(O)cc2)CCCCC1 | -0.134%
91 | COc1ccc(/C(C)=N/N2CCOCC2)c(O)c1 | 25.4% (active)
92 | CC(C)(C)OC(=O)C[C@H]1C/C=C\C[C@@H](CC(=O)N[C@H](CO)Cc2ccccc2)C(=O)NC[C@@H](c2ccccc2)OC1=O | -0.906%
93 | O=C(CCCOc1ccccc1)NNC(=O)c1ccc(Cl)cc1 | 3.13%
94 | Cc1nn(-c2cc(Cl)ccc2N)c(=O)c2ccccc12 | 0.97%
95 | O=C(CSc1nc2ccccc2c(=O)n1-c1ccc(F)cc1)NC1CC1 | 0.0498%
